According to PubChem BioAssay (NCATS):
Records with an inconclusive call do not appear. Where a call stands in place of a potency, no number is given. The source made the active and inactive calls. Calls come from the whole dose curve; as a rule, active = well fitted inhibition curve with a large enough effect; inconclusive = small, poorly fitted or top-dose-only effect; inactive = flat fitted curve, though single readings scatter.
Potency is the fitted concentration of half-maximal effect.

These compounds were tested on PC26 (assay: qHTS profiling for inhibitors of Plasmodium falciparum proliferation (AID 504749; note: nearly all actives have a fitted effect of over 60% in size)). Details: P. falciparum in erythrocytes, SYBR Green DNA, 72 h; series mostly up to 28.7 µM.
In short: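 SYBR Green fluorescence of parasite DNA, read after lysis and overnight dark incubation, measured growth over 72 h in erythrocyte culture at 0.3% parasitemia and 2.5% hematocrit. Data normalised to DMSO and 0.29 uM artemisinin, with plate-drift correction.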
`CO[C@H](C(=O)[C@@H](O)[C@@H](C)O)C1Cc2cc3cc(O[C@H]4C[C@@H](O[C@H]5C[C@@H](O)[C@H](O)[C@@H](C)O5)[C@@H](O)[C@@H](C)O4)c(C)c(O)c3c(O)c2C(=O)[C@H]1O[C@H]1C[C@@H](O[C@H]2C[C@@H](O[C@H]3C[C@](C)(O)[C@H](O)[C@@H](C)O3)[C@H](O)[C@@H](C)O2)[C@H](O)[C@@H](C)O1` (stereo partly specified) was tested, and the Potency was 3.01 µM (active). For `O=C(O)c1cc(O)c2c(c1)[O][Bi][O]2`, the Potency was “inactive”. For `NC(=O)c1ncn(C2OC(CO)C(O)C2O)n1` (stereo unspecified), the Potency was “inactive”. For `CC[N+](C)(C)Cc1ccccc1Br`, the Potency was “inactive”. `Nc1ncnc2c1ncn2[C@@H]1O[C@H](COP(=O)(O)OP(=O)(O)OP(=O)(O)O)[C@@H](O)[C@H]1O` was tested, and the Potency was “inactive”. In the case of `CCCCCCCCCCCCCCCC(=O)OCC(COC(=O)CCCCCCCCCCCCCCC)OC(=O)CCCCCCCCCCCCCCC`, the Potency is reported as “inactive”. With `CCCC(=O)O[C@]1(C(=O)CCl)[C@H](C)C[C@@H]2[C@H]3CCC4=CC(=O)C=C[C@]4(C)[C@@]3(F)C(=O)C[C@@]21C` the Potency was 3.01 µM (active). For `O=S(=O)(O)O`, the Potency was “inactive”. `Cc1ccccc1OCC(O)CNCCOc1ccc(C(N)=O)cc1` (stereo unspecified) was tested, and the Potency was “inactive”. For `CCCCC/C=C\C/C=C\CCCCCCCC(=O)O`, the Potency was “inactive”. `C[C@@H]1CCC2[C@@H](C)[C@@H](O)O[C@@H]3O[C@@]4(C)CC[C@@H]1[C@@]23OO4` (stereo partly specified) was tested, and the Potency was 0.0027 µM (active). With `Nc1c(N=Nc2ccc(-c3ccc(N=Nc4cc(S(=O)(=O)O)c5ccccc5c4N)cc3)cc2)cc(S(=O)(=O)O)c2ccccc12` the Potency was “inactive”. In the case of `CC1(C)S[C@@H]2[C@H](NC(=O)[C@@H](NC(=O)N3CCNC3=O)c3ccccc3)C(=O)N2[C@H]1C(=O)O`, the Potency is reported as “inactive”. With `CC(O)CO` (stereo unspecified) the Potency was “inactive”. With `COC(=O)CCC(=O)CN` the Potency was “inactive”. For `CC1=C(/C=C/C(C)=C/C=C/C(C)=C/C=C/C=C(C)/C=C/C=C(C)/C=C/C2=C(C)CCCC2(C)C)C(C)(C)CCC1`, the Potency was “inactive”. In the case of `C[C@H]1C[C@H]2[C@@H]3CCC4=CC(=O)C=C[C@]4(C)[C@@]3(F)[C@@H](O)C[C@]2(C)[C@@]1(O)C(=O)CO`, the Potency is reported as “inactive”. For `O=C1C(=O)c2ncccc2-c2cccnc21`, the Potency was 1.07 µM (active). With `CCCCCCCCCCCCCC[n+]1ccc(C)cc1` the Potency was 4.78 µM (active). `COC(C(=O)C(O)C(C)O)C1Cc2cc3cc(OC4CC(OC5CC(O)C(O)C(C)O5)C(O)C(C)O4)c(C)c(O)c3c(O)c2C(=O)C1OC1CC(OC2CC(OC3CC(C)(O)C(O)C(C)O3)C(O)C(C)O2)C(O)C(C)O1` (stereo unspecified) was tested, and the Potency was 2.69 µM (active). In the case of `CCCCCCC(O)C/C=C/CCCCCCCC(=O)O` (stereo unspecified), the Potency is reported as “inactive”. For `C[C@]12CCC(=O)C=C1CC[C@@H]1[C@@H]2[C@@H](O)C[C@@]2(C)[C@H]1CC[C@]2(O)C(=O)COP(=O)(O)O`, the Potency was “inactive”. With `Cc1cc(C(=O)NNCc2ccccc2)no1` the Potency was “inactive”. In the case of `O=C(O)CCC(=O)C(=O)O`, the Potency is reported as “inactive”. With `CCCCCCCCCCCC[n+]1ccc2ccccc2c1` the Potency was 0.953 µM (active). With `Cc1cn([C@H]2C[C@H](O)[C@@H](CO)O2)c(=O)[nH]c1=O` the Potency was “inactive”.
